Results taken from PubChem BioAssay AID493194 (Broad Institute, 2011).
Potency and affinity values are given separately. Records with an inconclusive call do not appear.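 Rule for the calls: active = a valid curve of falling signal whose half-effect concentration is at most ten times the top tested dose; inconclusive = flat curve at 30 to 70% inhibition, or poor fit; inactive = signal rise, flat within 30%, or potency beyond limit.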

Target: Scavenger receptor class B member 1 (Mus musculus) (UniProt Q61009)
Assay: inhibitors of SR-BI mediated HDL lipid uptake, dose response, ldlA[mSR-BI] cells, fluorescence, cherry pick (AID 493194);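 note: CHO cells lacking LDL receptor and overexpressing mouse SR-BI; cellular uptake of fluorescently labeled HDL measured as cell fluorescence; 0% = median of neutral control wells and -100% = median of positive control wells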
Details: CHO ldlA[mSR-BI] DiI-HDL uptake fluorescence, 3 h; series mostly up to 35 µM; activity change, negative = inhibition: at the top concentration

Chain of Scavenger receptor class B member 1 (Mus musculus) (Q61009 whole entry, looked up): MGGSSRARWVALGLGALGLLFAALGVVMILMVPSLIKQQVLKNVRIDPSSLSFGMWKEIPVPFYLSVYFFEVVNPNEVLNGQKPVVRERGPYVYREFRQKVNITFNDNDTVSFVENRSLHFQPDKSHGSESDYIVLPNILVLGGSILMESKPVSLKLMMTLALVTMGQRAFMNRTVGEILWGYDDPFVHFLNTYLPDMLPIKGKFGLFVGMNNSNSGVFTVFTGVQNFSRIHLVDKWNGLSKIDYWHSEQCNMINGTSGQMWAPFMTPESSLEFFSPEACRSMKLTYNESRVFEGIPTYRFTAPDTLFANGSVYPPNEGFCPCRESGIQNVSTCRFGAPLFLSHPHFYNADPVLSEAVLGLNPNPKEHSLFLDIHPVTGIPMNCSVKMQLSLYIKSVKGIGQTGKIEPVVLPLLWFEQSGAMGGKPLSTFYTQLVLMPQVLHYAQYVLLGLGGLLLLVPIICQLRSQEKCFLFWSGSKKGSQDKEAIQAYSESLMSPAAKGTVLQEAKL

Activity change, negative = inhibition, inactive:
O=C(c1ccc(S(=O)(=O)NCc2ccco2)cc1)N1CCN(Cc2ccccc2F)CC1 -13.8%
Cc1c(C(=O)N2CC3(CC(c4cccc(NC(=O)CC(c5ccccc5)c5ccccc5)c4)=NO3)C[C@@H]2C(N)=O)cc([N+](=O)[O-])cc1[N+](=O)[O-] (stereo not given in full) 59.2%
Cc1ccc(CNC(=O)c2ccc(N3CCC4(CC3)CC(c3cccc(Br)c3)=NO4)c([N+](=O)[O-])c2)cc1 -0.849%
CCOc1ccccc1COC(=O)c1cccc(-n2cnnn2)c1 -9.83%
CN1CCC2CC1c1cc(-c3ccc(C(F)(F)F)cc3)ccc12 (stereo not given) -2.48%
O=C(Nc1cccc(-c2csc(Nc3ccc(Cl)cc3)n2)c1)c1cccc(C(F)(F)F)c1 -46.5%
Cc1cccc(NC(=O)c2cc(-c3cc(C)cc(C)c3O)n[nH]2)c1 -31.4%
O=C(NCC1CCCO1)c1ccc2c(c1)N(Cc1ccc(F)cc1Cl)C(=O)CS2 (stereo not given) 0.105%
CC(C)CN(CC(C)C)C(=O)COn1nnc2ccc(S(=O)(=O)N3CCOCC3)cc21 -17.4%
COc1ccc(N2CC(C(=O)N3CCN(S(=O)(=O)c4ccc(F)c(F)c4)CC3)CC2=O)c(OC)c1 (stereo not given) 20.3%
CS(=O)(=O)N1CCc2cc(-c3csc(NC(=O)Cc4ccccc4)n3)ccc21 13%
CCCCn1nc2cc(C(=O)NC3CCCc4ccccc43)ccc2c1OCC (stereo not given) -28%
COc1ccc(-c2cc(C(F)(F)F)nc(SCCC(=O)N3CCN4CCCC4C3)n2)cc1 (stereo not given) 0.459%
COc1cc(C(=S)N2CCCC2)ccc1OC(=O)c1ccc(Cl)cc1[N+](=O)[O-] -29.2%
Cc1ccsc1-c1nc(-c2ccccc2)c(-c2ccccc2)[nH]1 -8.96%
